Experimental data from the supplement of paper PMC11634586.
Structures can show the parent of a compound that is named as a salt. A number with no mark means an inactive call.

test system: NCI-H1688; test: inhibition of cell viability relative to untreated control (fraction); higher = stronger growth inhibition, active = 0.5 or more; conditions: 30 µM; 24 h
Summary of the method: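 NCI-H1688 small cell lung cancer cells were seeded at 3 × 10^3 cells/well in 96-well plates and treated 24 h later with a natural compound library (TargetMol) at 30 µM for 24 h, at 37°C with 5% CO2. Viability was read in triplicate with Cell Counting Kit-8 as absorbance at 450 nm. Inhibition of cell viability is expressed as a fraction, derived from viability normalised to the untreated control.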

Row | Compound | inhibition of cell viability
1 | C[C@H](CCC(=O)O)[C@H]1CC[C@H]2[C@@H]3[C@H](O)C[C@@H]4C[C@H](O)CC[C@]4(C)[C@H]3C[C@H](O)[C@]12C [Cholic Acid] | -0.419
2 | C[C@@]12C[C@@]3(O)O[C@@H](O1)[C@]1(COC(=O)c4ccccc4)[C@H]3C[C@@]12O[C@@H]1O[C@H](CO)[C@@H](O)[C@H](O)[C@H]1O [Paeoniflorin] | 0.068
3 | C=C1C[C@@]2(O)O[C@@]3(C[C@H]2C(C)C)[C@@H](C)CC[C@@H]13 [Curcumol] | -0.0691
4 | C[C@@H]1O[C@@H](O[C@H]2C(=O)c3c(O)cc(O)cc3O[C@@H]2c2ccc(O)c(O)c2)[C@H](O)[C@H](O)[C@H]1O [Astilbin] | -0.0142
5 | OC[C@@H](O)[C@H](O)[C@H](O)[C@@H](O)CO [Dulcitol] | -0.284
6 | OC[C@@H](O)[C@@H](O)CO [Erythritol] | 0.038
7 | CC(=O)O[C@H]1C(=O)[C@@]2(C)[C@H]([C@H](OC(=O)c3ccccc3)[C@]3(O)C[C@H](OC(=O)[C@H](O)[C@@H](NC(=O)c4ccccc4)c4ccccc4)C(C)=C1C3(C)C)[C@]1(OC(C)=O)CO[C@@H]1C[C@@H]2O [Paclitaxel] | 0.555 (active)
8 | CC(=O)[C@@]1(O)CC[C@H]2[C@@H]3CCC4=CC(=O)CC[C@]4(C)[C@H]3CC[C@@]21C [Hydroxyprogesterone] | 0.102
9 | OCc1ccccc1O[C@@H]1O[C@H](CO)[C@@H](O)[C@H](O)[C@H]1O | -0.21
10 | O=c1cc(-c2ccc(O)cc2)oc2cc(O)cc(O)c12 [Apigenin] | 0.487
11 | O=C[C@H](NS(=O)(=O)O)[C@@H](O)[C@H](O)[C@H](O)CO [N-Sulfo-glucosamine sodium salt] | 0.162
12 | C[C@H]1O[C@@H](O[C@H]2[C@@H](O)C[C@H](O[C@H]3[C@@H](O)C[C@H](O[C@H]4CC[C@@]5(C)[C@H](CC[C@@H]6[C@@H]5C[C@@H](O)[C@]5(C)[C@@H](C7=CC(=O)OC7)CC[C@]65O)C4)O[C@@H]3C)O[C@@H]2C)C[C@H](O)[C@@H]1O [Digoxin] | 0.995 (active)
13 | CC[C@@H]1C(=O)OC[C@@H]1Cc1cncn1C [Pilocarpine nitrate] | -0.128
14 | CCCCCCCCCCCCCCCCCCCCCCCCCCCCCCO | 0.22
15 | OC[C@H]1O[C@@H](Oc2cc(O)cc(/C=C/c3ccc(O)cc3)c2)[C@H](O)[C@@H](O)[C@@H]1O [Piceid] | 0.175
16 | C=C(C)[C@@H]1CC[C@]2(CO)CC[C@]3(C)[C@H](CC[C@@H]4[C@@]5(C)CC[C@H](O)C(C)(C)[C@@H]5CC[C@]43C)[C@@H]12 [Betulin] | 0.831 (active)
17 | O=C(O)C1=C[C@@H](O)[C@@H](O)[C@H](O)C1 [Shikimic Acid] | 0.0707
18 | C[C@@H]1CC[C@@]2(OC1)O[C@H]1C[C@H]3[C@@H]4CC=C5C[C@@H](O)CC[C@]5(C)[C@H]4CC[C@]3(C)[C@H]1[C@@H]2C [Diosgenin] | -0.279
19 | CC1(C)CCC[C@]2(C)[C@H]3CC(=O)O[C@]3(C)CC[C@@H]12 [Sclareolide] | 0.206
20 | O=C(O)[C@H]1O[C@@H](Oc2cc3oc(-c4ccccc4)cc(=O)c3c(O)c2O)[C@H](O)[C@@H](O)[C@@H]1O [Baicalin] | -0.127
21 | COc1ccc(-c2cc(=O)c3c(OC)c(OC)c(OC)c(OC)c3o2)cc1OC [Nobiletin] | 0.293
22 | O=c1ccc2ccccc2o1 [Coumarin] | -0.151
23 | COc1ccc2c(c1OC)C(=O)O[C@@H]2[C@H]1c2c(cc3c(c2OC)OCO3)CCN1C [Noscapine hydrochloride] | 0.323
24 | O=C(/C=C/c1ccc(O)c2oc(-c3ccc(O)c(O)c3)cc12)O[C@H](Cc1ccc(O)c(O)c1)C(=O)O [Salvianolic Acid C] | 0.0822
25 | OC[C@H]1O[C@@](CO)(O[C@H]2O[C@H](CO)[C@@H](O)[C@H](O)[C@H]2O)[C@@H](O[C@H]2O[C@H](CO)[C@@H](O)[C@H](O)[C@H]2O)[C@@H]1O [Melezitose] | -0.0856
26 | NCCCC(=O)O [4-Aminobutyric acid] | -0.231
27 | COc1ccc(CCC(=O)c2c(O)cc(O[C@@H]3O[C@H](CO)[C@@H](O)[C@H](O)[C@H]3O[C@@H]3O[C@@H](C)[C@H](O)[C@@H](O)[C@H]3O)cc2O)cc1O [Neohesperidin Dihydrochalcone (Nhdc)] | -0.0245
28 | CC(=O)O[C@]1(C)CC[C@@]23C[C@H]1C(C)(C)[C@@H]2CC[C@H]3C [Cedryl acetate] | -0.223
